Holding throughout (details): mRNA level, 48 h; actives raise or lower the signal
Read-out in assay [1]: CFLAR gene, CFLAR (gene 8837)
Kind of assay: LTEA_HepaRG_CFLAR: Life Technologies and Expression Analysis (LTEA) Assay for CFLAR gene using HepaRG (AID 2283455). In short, it runs like this: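 Differentiated HepaRG cells in serum-free induction medium were exposed 48 h in duplicate to eight half-log concentrations up to 100 uM in 0.5% DMSO; mRNA measured by TaqMan qRT-PCR, normalized to ACTB, GAPDH, POLR2A; bidirectional fitting versus DMSO.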

Read-out in assay [2]: Forkhead box O1 (FOXO1), FOXO1 (gene 2308)
Kind of assay: LTEA_HepaRG_FOXO1: Life Technologies and Expression Analysis (LTEA) Assay for Forkhead box O1 (FOXO1) using HepaRG (AID 2283456). In short, it runs like this:
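Differentiated HepaRG cells, in serum-free induction medium with 0.5% DMSO, exposed 48 h in duplicate to 8-point half-log series from 100 uM. FOXO1 mRNA measured by TaqMan qRT-PCR, normalized to ACTB, GAPDH, POLR2A; bidirectional fit versus DMSO.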

Read-out in assay [3]: growth arrest and DNA damage 45 (GADD45A), GADD45A (gene 1647)
As to the kind of experiment: LTEA_HepaRG_GADD45A: Life Technologies and Expression Analysis (LTEA) Assay for growth arrest and DNA damage 45 (GADD45A) using HepaRG (AID 2283458). In short, it runs like this: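 Differentiated HepaRG cells exposed 48 h in serum-free induction medium to 8 concentrations, top 100 uM in half-log steps, 0.5% DMSO. GADD45A mRNA quantified by qRT-PCR, normalized to ACTB, GAPDH and POLR2A; bidirectional fit versus DMSO.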

Read-out in assay [4]: Forkhead box O3 (FOXO3), FOXO3 (gene 2309)
As to the kind of experiment: LTEA_HepaRG_FOXO3: Life Technologies and Expression Analysis (LTEA) Assay for Forkhead box O3 (FOXO3) using HepaRG (AID 2283459). In short, it runs like this:
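Differentiated human HepaRG cells, 48 h post-plating, exposed in duplicate for 48 h in serum-free induction medium; 8-point half-log series from 100 uM in 0.5% DMSO. FOXO3 mRNA by TaqMan qRT-PCR, normalized to ACTB/GAPDH/POLR2A; bidirectional fit versus DMSO.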

Read-out in assay [5]: ABC Transporter (ABCB1), ABCB1 (gene 5243)
Kind of assay: LTEA_HepaRG_ABCB1: Life Technologies and Expression Analysis (LTEA) Assay for ABC Transporter (ABCB1) using HepaRG (AID 2283460). In short, it runs like this:
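HepaRG cells exposed in duplicate for 48 h in serum-free induction medium to eight half-log concentrations up to 100 uM in 0.5% DMSO. ABCB1 mRNA quantified by qRT-PCR, normalised to ACTB, GAPDH and POLR2A; fitted bidirectionally versus DMSO.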

Read-out in assay [6]: growth arrest and DNA damage 45 (GADD45B), GADD45B (gene 4616)
As to the kind of experiment: LTEA_HepaRG_GADD45B: Life Technologies and Expression Analysis (LTEA) Assay for growth arrest and DNA damage 45 (GADD45B) using HepaRG (AID 2283461). In short, it runs like this:
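Transcript level quantified by Fluidigm TaqMan qRT-PCR with three housekeeping genes for normalization, analyzed for up- or down-regulation against 0.5% DMSO. HepaRG cultures dosed 48 h at eight half-log concentrations up to 100 uM, duplicates.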

Read-out in assay [7]: ABC Transporter (ABCC3), ABCC3 (gene 8714)
Kind of assay: LTEA_HepaRG_ABCC3: Life Technologies and Expression Analysis (LTEA) Assay for ABC Transporter (ABCC3) using HepaRG (AID 2283462). In short, it runs like this:
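Transcript level by TaqMan qRT-PCR, normalised to three housekeeping genes, fitted in both directions relative to vehicle. Chemicals tested in duplicate at eight half-log concentrations up to 100 uM for 48 h on HepaRG cells (0.5% DMSO).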

Read-out in assay [8]: ABC Transporter (ABCB11), ABCB11 (gene 8647)
As to the kind of experiment: LTEA_HepaRG_ABCB11: Life Technologies and Expression Analysis (LTEA) Assay for ABC Transporter (ABCB11) using HepaRG (AID 2283463). In short, it runs like this: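 Differentiated human HepaRG cells in serum-free induction medium, dosed in duplicate for 48 h. Eight-point half-log series from 100 uM in 0.5% DMSO; ABCB11 mRNA by qRT-PCR, normalized to ACTB, GAPDH, POLR2A, fitted bidirectionally versus DMSO.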

Read-out in assay [9]: ABC Transporter (ABCC2), ABCC2 (gene 1244)
As to the kind of experiment: LTEA_HepaRG_ABCC2: Life Technologies and Expression Analysis (LTEA) Assay for ABC Transporter (ABCC2) using HepaRG (AID 2283464). In short, it runs like this: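 Endpoint is ABCC2 transcript level from qRT-PCR, normalized to three housekeeping genes and fitted bidirectionally relative to DMSO. Human HepaRG cells received test chemical for 48 h at up to 100 uM (8 points, half-log steps, 0.5% DMSO), duplicate wells.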

Read-out in assay [10]: Broad substrate specificity ATP-binding cassette transporter ABCG2 (Homo sapiens) (UniProt Q9UNQ0)
As to the kind of experiment: LTEA_HepaRG_ABCG2: Life Technologies and Expression Analysis (LTEA) Assay for ABC Transporter (ABCG2) using HepaRG (AID 2283465). In short, it runs like this: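 Differentiated HepaRG cells were exposed for 48 h in serum-free induction medium to 8 half-log concentrations, top 100 uM, in 0.5% DMSO. ABCG2 mRNA was measured by qRT-PCR, normalized to ACTB, GAPDH and POLR2A, with bidirectional fitting versus DMSO.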

Read-out in assay [11]: ATP-citrate lyase (ACLY), ACLY (gene 47)
Kind of assay: LTEA_HepaRG_ACLY: Life Technologies and Expression Analysis (LTEA) Assay for ATP-citrate lyase (ACLY) using HepaRG (AID 2283466). In short, it runs like this:
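Differentiated HepaRG cells exposed 48 h in serum-free induction medium to eight half-log concentrations up to 100 uM in 0.5% DMSO, duplicates. Transcript measured by Fluidigm TaqMan qRT-PCR, normalized to ACTB, GAPDH, POLR2A; bidirectional fit versus DMSO.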

Read-out in assay [12]: Peroxisomal acyl-coenzyme A oxidase 1 (ACOX1) gene, ACOX1 (gene 51)
Kind of assay: LTEA_HepaRG_ACOX1: Life Technologies and Expression Analysis (LTEA) Assay for Peroxisomal acyl-coenzyme A oxidase 1 (ACOX1) gene using HepaRG (AID 2283467). In short, it runs like this:
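HepaRG cells, plated 48 h then switched to serum-free induction medium, were exposed in duplicate for 48 h to 8-point half-log concentrations up to 100 uM in 0.5% DMSO. ACOX1 mRNA was measured by qRT-PCR, normalized to ACTB/GAPDH/POLR2A, and fitted bidirectionally versus DMSO.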

Read-out in assay [13]: Alkaline Phosphatase, Placental (ALPP) gene, ALPP (gene 250)
As to the kind of experiment: LTEA_HepaRG_ALPP: Life Technologies and Expression Analysis (LTEA) Assay for Alkaline Phosphatase, Placental (ALPP) gene using HepaRG (AID 2283468). In short, it runs like this:
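ALPP transcript level, measured by qRT-PCR and normalized to three housekeeping genes (ACTB, GAPDH, POLR2A), after 48 h dosing of differentiated HepaRG in serum-free induction medium. Top concentration 100 uM with half-log dilutions (8 points, 0.5% DMSO, duplicates); bidirectional fitting relative to DMSO.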

Read-out in assay [14]: Bcl-2 (BAD) gene, BAD (gene 572)
Kind of assay: LTEA_HepaRG_BAD: Life Technologies and Expression Analysis (LTEA) Assay for Bcl-2 (BAD) gene using HepaRG (AID 2283469). In short, it runs like this:
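Differentiated HepaRG cells were exposed in duplicate in 0.5% DMSO for 48 h to eight-point half-log concentrations up to 100 uM. BAD mRNA was measured by Fluidigm TaqMan qRT-PCR, normalized to ACTB, GAPDH and POLR2A, and fitted bidirectionally against DMSO.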

Read-out in assay [15]: Bcl-2 (BAX) gene, BAX (gene 581)
As to the kind of experiment: LTEA_HepaRG_BAX: Life Technologies and Expression Analysis (LTEA) Assay for Bcl-2 (BAX) gene using HepaRG (AID 2283470). In short, it runs like this:
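Differentiated HepaRG cells exposed 48 h in serum-free induction medium, eight half-log concentrations from 100 uM, in duplicate, 0.5% DMSO vehicle. BAX mRNA by TaqMan qRT-PCR, normalised to ACTB, GAPDH and POLR2A.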

Read-out in assay [16]: adenosine kinase (ADK) gene, ADK (gene 132)
Kind of assay: LTEA_HepaRG_ADK: Life Technologies and Expression Analysis (LTEA) Assay for adenosine kinase (ADK) gene using HepaRG (AID 2283471). In short, it runs like this:
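ADK expression quantified by qRT-PCR, normalised to three housekeeping genes, after 48 h exposure of HepaRG cells to eight concentrations (top 100 uM, half-log steps, duplicate, 0.5% DMSO). Up- or down-regulation fitted relative to vehicle.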

Read-out in assay [17]: Alpha-fetoprotein (AFP) gene, AFP (gene 174)
As to the kind of experiment: LTEA_HepaRG_AFP: Life Technologies and Expression Analysis (LTEA) Assay for Alpha-fetoprotein (AFP) gene using HepaRG (AID 2283472). In short, it runs like this:
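Differentiated human HepaRG cells exposed 48 h in serum-free induction medium, 8-point half-log series from 100 uM in 0.5% DMSO, duplicate. AFP mRNA by qRT-PCR, normalized to ACTB, GAPDH, POLR2A; bidirectional fit vs DMSO.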

Read-out in assay [18]: BCL2L11 (gene 10018)
Kind of assay: LTEA_HepaRG_BCL2L11: Life Technologies and Expression Analysis (LTEA) Assay for Bcl-2 (BCL2L11) gene using HepaRG (AID 2283473). In short, it runs like this: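 BCL2L11 transcript levels are measured by Fluidigm qRT-PCR, normalized to three housekeeping genes. HepaRG cultures were plated 48 h, then treated 48 h with test chemical (top 100 uM, half-log, 0.5% DMSO vehicle); curves were fitted bidirectionally against DMSO.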

Read-out in assay [19]: Apolipoprotein A-V (APOA5) gene, APOA5 (gene 116519)
Kind of assay: LTEA_HepaRG_APOA5: Life Technologies and Expression Analysis (LTEA) Assay for Apolipoprotein A-V (APOA5) gene using HepaRG (AID 2283474). In short, it runs like this:
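APOA5 transcript levels were quantified by qRT-PCR, normalized to three housekeeping genes, after 48 h chemical treatment of HepaRG cells (8 points, 100 uM maximum, half-log steps, 0.5% DMSO). Curves fitted in both directions against vehicle.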

Activity calls are given as the source filed them. The calls were made as follows: active = hit-call score of the fitted dose curve at least 0.9, where 1 is the maximum; inactive = score below 0.9.

Chain of Broad substrate specificity ATP-binding cassette transporter ABCG2 (Homo sapiens) (Q9UNQ0 whole entry, looked up): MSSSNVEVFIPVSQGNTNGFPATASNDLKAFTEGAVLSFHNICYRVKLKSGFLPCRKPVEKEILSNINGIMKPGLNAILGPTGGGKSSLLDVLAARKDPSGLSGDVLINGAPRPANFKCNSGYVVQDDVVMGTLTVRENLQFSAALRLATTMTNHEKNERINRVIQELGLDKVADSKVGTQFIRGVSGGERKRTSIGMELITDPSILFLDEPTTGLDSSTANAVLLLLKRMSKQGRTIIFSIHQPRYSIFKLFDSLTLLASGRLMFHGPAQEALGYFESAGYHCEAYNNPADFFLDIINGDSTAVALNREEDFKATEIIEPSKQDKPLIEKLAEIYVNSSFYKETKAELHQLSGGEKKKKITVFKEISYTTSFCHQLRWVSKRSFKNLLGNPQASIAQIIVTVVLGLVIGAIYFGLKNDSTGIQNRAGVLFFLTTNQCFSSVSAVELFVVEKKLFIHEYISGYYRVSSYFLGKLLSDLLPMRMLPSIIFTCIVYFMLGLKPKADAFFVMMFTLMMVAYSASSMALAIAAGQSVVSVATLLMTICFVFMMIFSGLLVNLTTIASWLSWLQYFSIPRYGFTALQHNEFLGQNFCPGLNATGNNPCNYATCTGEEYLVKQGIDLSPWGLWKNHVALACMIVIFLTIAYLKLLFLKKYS

As to `O=c1ccc2ccccc2o1`, the outcome in [1], in [2], in assay [3], in assay [4], in assay [5] and in assay [6] was inactive. The call in assay [7], in assay [8], in [9], in assay [10], in assay [11] and in assay [12] was inactive. For the same molecule, the molecule was called inactive in assay [13], in [14], in assay [15], in [16], in [17] and in assay [18]. In assay [19], the molecule was classed as inactive.
`Oc1ccccc1`: the molecule was called inactive in assay [1], in assay [2], in [3], in assay [4], in [5] and in assay [6]. The molecule was called inactive in assay [7], in assay [8], in assay [9], in assay [10], in [11] and in [12]. Further, the outcome in [13], in [14], in [15], in assay [17], in assay [18] and in assay [19] was inactive.
With `CCCCCCCCCCCC[N+](C)(C)C`, the outcome in assay [1], in [2], in assay [4], in assay [5], in assay [7] and in assay [14] was inactive. In assay [17], the molecule was called inactive. The AC50 in assay [3] was 74.9 µM (active); in [6], 84.1 µM (active); in assay [8], 73.9 µM (active); in assay [9] it was 50 µM (active); in [10] it was 67.5 µM (active); in assay [11] it was 83.3 µM (active). Besides, the AC50 in assay [12] is 77.8 µM (active); in [13] it was 66.1 µM (active); in assay [15], 84.6 µM (active); in assay [18], 90.3 µM (active); in assay [19], 79.4 µM (active).

A word on the AC50: it is the concentration giving half of the maximal activity seen.

For the origin of these results see PubChem BioAssay (EPA / NIEHS).
